The record followed here is ChEMBL document CHEMBL3988442, “University of Dundee, Small-Polar-MMV Screening Library” (2021).

Hit rate of the full screen: of about 48,000 compounds, about 13,000 (27%) showed an effect of 50% or more. The list shows a part of the results.

The test system of the assay is Wolbachia pipientis. The assay can be described thus: Anti-Wolbachia Cell-Based Screen. The class given is functional. Further details: scale not given: in the data most compounds retested in dose-response had high values. The following applies: 5 µM.
`c1ccc(-n2ncc(CNC3CCc4ncnn4C3)n2)cc1` (centres undefined): the “Percent Effect” value is on record as -11.2%.
Then `NC1(c2nc(-c3ccccc3)cc(=O)[nH]2)CCCC1`, with -3.244%; and `CC(O)CN(c1ccccc1)S(=O)(=O)c1cc(C(=O)O)cc2c1CCC2` (centres undefined), with 5.053%.
Then `CC(C)N(C)Cc1cnc2n1CCN(C(=O)c1cccs1)C2`, with 6.203%; and `CC(=O)N1CCC2(CC1)CN(C(=O)c1cccc3[nH]ccc13)CCO2`, with -6.539%; and `N#Cc1ccc(OC2CCN(C(=O)COCC3CCCO3)CC2)cc1` (centres undefined), with -13.18%.
The result for `O=C(c1ccco1)N1CCOCC2(C1)CN(c1ccoc1)C(=O)CO2` (centres undefined) reads 100.8%; that for `Cc1n[nH]c(C2CN(C(=O)CCc3ccsc3)CCO2)n1` (centres undefined), -9.569%.
As to `CC(C)C(=O)N1CCC([C@@H]2C[C@H](C(F)F)n3ncnc3N2)CC1`, the “Percent Effect” value is recorded as 105.2%.
Consider `CO[C@@H]1CCN(S(=O)(=O)c2cccs2)[C@H]1Cc1ccccc1`, for which the “Percent Effect” value was found to be 7.736%.
The result for `CN(Cc1cccnc1)C[C@H]1OC[C@@H]2CCN(c3ncccn3)C[C@@H]21` reads -26.32%; that for `CCOCCC(=O)N1CCCC(c2ncc[nH]2)C1` (centres undefined), -13.21%.
Then `Cn1cc(CN2C[C@@H](NC(=O)c3cscn3)[C@H]3OCCC[C@H]32)cn1.O=C(O)C(F)(F)F.O=C(O)C(F)(F)F`, with -10.62%; and `Cc1ncc(C(=O)Nc2cncnc2N(C)C)c(Cl)c1Cl`, with -6.041%; and `Cc1nc(C(C)C)ncc1C(=O)N1CCc2c(nc(N(C)C)[nH]c2=O)C1`, with -2.755%.
The result for `COc1ccc(Oc2ccc(CNC(=O)C(C)n3cncn3)cn2)cc1` (centres undefined) reads -12.03%.
With `Cc1noc(CNC(=O)NCCOc2ccc(Cl)cc2)n1`, the “Percent Effect” value is -1.273%.
Then `CCc1[nH]c2c(CNc3cc(C)nc(NC)n3)cc(C)cc2c1C`, with 7.086%; and `O=C(Nc1cc(CSCCO)ccn1)c1ccc(Cl)o1`, with -51%; and `CSCC(=O)N[C@H]1CN(CC2CCOCC2)C[C@@H]1c1ccccc1`, with 6.905%.
The result for `COCc1cc(N(CC(F)F)C2CC2)n2ncnc2n1` reads -15.21%; that for `O=C(NCC1(O)COCCN(Cc2cccc(O)c2)C1)c1cscn1` (centres undefined), 117.5%.
The result for `CCN1C(=O)[C@H]2CN(CC(C)C)C[C@H]2C12CCN(C(=O)NC(C)C)CC2.O=C(O)C(F)(F)F` reads -7.35%; that for `CN(C)CCN1CCOCC12CCN(C(=O)C1CC1)CC2.O=C(O)C(F)(F)F.O=C(O)C(F)(F)F`, 105.8%.
In the case of `CCN1CCN2CCCN(S(=O)(=O)c3cccc(F)c3)C2C1=O` (centres undefined), the “Percent Effect” value is given as 4.508%.
The result for `O=C(Nc1ccccc1)N1C[C@H]2CC[C@@H]1CN(Cc1ccccc1)C2` reads -24.67%; that for `Cc1ccc(C)c(-n2ccc3nc(N4CCCC4)ncc3c2=O)c1`, -2.601%; that for `CCOCC(=O)NCC1CCN(Cc2ccsc2)CC1`, 164%.
The result for `Cc1ccc(NC(=O)NC(C)(C)c2noc(C)n2)cc1` reads -4.171%.
Then `C/C(=C/c1ccccc1)CNCc1cccc(C(N)=O)c1`, with -6.417%; and `COc1ccc(CNCCC(=O)N2CCc3sccc3C2)cc1O`, with -10.83%; and `CCN(Cc1ccc2c(c1)OCCO2)C(=O)NCc1cc[nH]n1`, with -1.226%.
In the case of `COCCn1cnnc1Cn1ccnc1-c1ccccc1C`, the “Percent Effect” value was -14.43%.
The result for `CC(=O)NCc1nn(C)c2c1CN(Cc1ccsc1)C2.O=C(O)C(F)(F)F` reads -1.224%; that for `Cc1nc(C)n(CC2CCCN2c2ncnc3ccsc23)n1` (centres undefined), 106.3%; that for `CCn1cc(NC(=O)NCC(C)(C)N2CCc3ccccc3C2)cn1`, 107.6%.
Then `O=C(c1ccc2[nH]nnc2c1)N1CCCC(n2cccn2)C1` (centres undefined), with -7.495%; and `Cc1ccnc(OCC(=O)N2CCN(c3ncccn3)CC2)n1`, with 1.434%.
The result for `CCc1nc(NCCCOC)c2c(n1)c(C)nn2C` reads 12.69%.
Turning to `CN(C)C(CNCc1nc(-c2ccsc2)no1)c1cccc(F)c1` (centres undefined), the “Percent Effect” value came out at 29.87%.
The result for `O=C(c1cccnc1)N1CCC(c2nc(O)cc(-c3ccncc3)n2)C1` (centres undefined) reads 89.59%; that for `CSc1nccn1-c1cccc(C(=O)NCC(F)(F)F)c1`, 95.57%.
Then `CCC(CCO)NS(=O)(=O)c1ccc(Br)cn1` (centres undefined), with -13.92%.
Then `CN(C)C(=O)COCc1nnc2n1CCN(Cc1ccsc1)C2.O=C(O)C(F)(F)F`, with 3.675%; and `Cc1ncnc2c1CCN(C(=O)c1ccnnc1)CC2`, with -1.373%; and `CO[C@H]1CCN(c2nnc(C)s2)C[C@@H]1Cc1ccccc1.O=C(O)C(F)(F)F`, with 94.02%.
Consider `CN(C)C(C(=O)N1CC(c2ccccn2)C1)c1cccc(F)c1` (centres undefined), for which the “Percent Effect” value is recorded as 0.3934%.
Then `CC(C)c1n[nH]c(C2CN(Cc3nnc(C4CC4)o3)CCO2)n1` (centres undefined), with -9.108%; and `COCc1cnc2n1CCN(C(=O)C1=CCCCC1)C2C` (centres undefined), with 2.775%.
The result for `CCN1CCOC(CNCc2cccc(OCc3ccccn3)c2)C1` (centres undefined) reads 99.3%.
Then `CCn1cnnc1CNC(=O)Cc1ccc2c(c1)OCCO2`, with 101.5%.
Turning to `CC(C)C(Sc1ccccc1)C(=O)N(C)Cc1nnc2n1CCC2` (centres undefined), the “Percent Effect” value is reported as 14.25%.
Then `c1coc(-c2nc3c(c(NCc4n[nH]c5c4CCC5)n2)CCNCC3)c1`, with -11.22%.
With `O=S(=O)(NC1CC1)c1cccc(Br)c1`, the “Percent Effect” value was -14.81%.
Then `O=C(O)C(c1ccc2c(c1)OCCO2)N1CCCCCC1` (centres undefined), with -0.2284%.
For the compound `O=C(O)C(F)(F)F.O=C(O)C(F)(F)F.O=C1[C@@H]2CCN(Cc3ccccn3)C[C@@H]2OCCN1c1ccccc1`, the “Percent Effect” value was 5.214%.
Then `Nc1nccnc1C1CN(Cc2ccc(OCC(=O)O)cc2)CCO1` (centres undefined), with 171.8%; and `N#Cc1cnn(CCN2CCOC(CNc3cccnn3)C2)c1` (centres undefined), with -39.45%; and `Cn1ccnc1CC1CCCN(C(=O)Cc2ccccc2)C1` (centres undefined), with 107.6%.
Then `COc1cccc(OC)c1OCCN1C(=O)CCNC1=O`, with 70.56%; and `CS(=O)(=O)NCCC(=O)N1Cc2cnc(-c3ccccc3)nc2C1`, with 16.59%; and `NC(=O)c1cccnc1N1CCN(c2ncnc3c2CCNC3)CC1`, with -13.85%.
The result for `Cc1cc(C)c(Cn2cncn2)cc1CN1CCC(CN)C1` (centres undefined) reads -0.9295%; that for `CCc1ncc(C(=O)NCCNC(=O)Cc2ccc(F)cc2)s1`, -2.58%.
Regarding `CN(C)c1ccccc1C(=O)N1C[C@@H](CN2CCCCC2)[C@@H](CO)C1`, the “Percent Effect” value was -1.886%.
The result for `CCC(C)N1CCc2c(C(=O)N3CCOCC3)n[nH]c2C1` (centres undefined) reads -26.93%.
The result for `CNC(=O)[C@@H]1COC[C@H]2CN(C(=O)c3cccc(OC)c3)C[C@H]21` reads 4.207%; that for `CNc1cc(C)nc(N2CCC3(CC2)[C@H](O)C[C@@H]3OCCO)n1`, 4.937%.
Then `CN1CCOC(CN(C(=O)COc2ccccc2)c2nccs2)C1` (centres undefined), with 132.7%; and `CN1CCN(Cc2cnc3n2CCN(C(=O)c2ccnnc2)C3)CC1`, with -11.55%; and `CC(C)Cc1cc(C(=O)NCC2CCCN(Cc3ccco3)C2)on1` (centres undefined), with 50.17%.
As to `CC(C)=CCN1CCOC(Cn2cccn2)C1` (centres undefined), the “Percent Effect” value worked out at 136%.
For the compound `N#Cc1cc(NS(=O)(=O)CC2CCCCO2)ccc1F` (centres undefined), the “Percent Effect” value is reported as -2.711%.
Then `CN(C)CC1CCN(Cc2nccn2CC(F)(F)F)CC1`, with 2.033%; and `O=C(NCCc1cccc(O)c1)NC1CCN(c2ccccc2)C1=O` (centres undefined), with -1.396%; and `Cc1nn(C(C)C)c(C)c1NC(=O)c1cccnc1`, with 6.145%.
The result for `CCC1CCCCN1Cc1ncc(C(C)(C)C)o1` (centres undefined) reads 88.88%; that for `CCn1cnnc1C1CCN(C(=O)c2ccccc2OC)CC1`, -6.439%; that for `CC(C)N1[C@H](CN2CCCC2)C[C@@H]2CN(C(=O)c3ccoc3)CC[C@@H]21.O=C(O)C(F)(F)F.O=C(O)C(F)(F)F`, -8.643%.
Then `Cc1noc(CN(C)CC2(O)CCCN(CCC3CCCCC3)C2=O)n1` (centres undefined), with 5.474%; and `CC[C@H]1CN(S(C)(=O)=O)CC[C@H]1CC(=O)NCCOC`, with 0.9239%; and `CCC(=O)Nc1ccc(C(C)NC(=O)COC)cc1` (centres undefined), with 92.17%.
Turning to `NS(=O)(=O)CCNC(=O)c1ccc(OCc2ccccc2)nc1`, the “Percent Effect” value turned out to be 5.557%.
Then `CCc1cc(CNC(=O)NCc2ccc(N3CCCCC3)cc2)on1`, with -23.7%; and `CC1CCCCN1c1nc2c(c(=O)[nH]1)CCN(Cc1ccccc1O)C2` (centres undefined), with 110.1%; and `Cc1noc(CCNC(=O)C2CSCN2C(=O)C2CCCC2)n1` (centres undefined), with 1.723%.
Then `O=C(NCc1cc2ccccc2s1)c1cc(CN2CCCC(O)C2)on1` (centres undefined), with 4.701%; and `CC(C)N(C)Cc1nnc2n1CCN(CC1CC1)CC2.O=C(O)C(F)(F)F.O=C(O)C(F)(F)F`, with 9.045%; and `CN(C)C(=O)N1Cc2nnn(C)c2C(COCc2cccnc2)C1.O=C(O)C(F)(F)F` (centres undefined), with -1.037%.
Then `CSC1(CNc2ncc(Br)cn2)CCOCC1`, with -8.791%.
On to `CC(C)N1CCC2(CC1)CN(C)C(=O)C[C@H]2C(F)(F)F`, for which the “Percent Effect” value is listed as -3.989%.
The result for `Cc1nc(-c2ccccc2F)sc1C(=O)N1CCN(C)CC1` reads 3.843%.
Then `COc1ccccc1OC1CCN(Cc2cnc(N(C)C)nc2)CC1`, with -4.548%; and `Cc1ccc(CCNC(=O)NCCCC(N)=O)c(C)c1`, with -5.264%; and `Cc1ccsc1C(=O)N1CCC2(CC(C(=O)N(C)C(C)C)=NO2)C1` (centres undefined), with 115.3%.
The result for `c1ccc(-c2cc(CN3CCCC(Cn4cncn4)C3)on2)cc1` (centres undefined) reads 156.9%; that for `CC(=O)N(Cc1ncc(C)o1)C1CCN(CCCc2cnn(C)c2)C1` (centres undefined), 5.261%; that for `COc1cccn(Cc2nnc(-c3cccnc3)o2)c1=O`, -29.57%.
For the compound `COc1ccc(CCNC(=O)C2CCC(Cn3cnnn3)CC2)cc1` (centres undefined), the “Percent Effect” value is listed as -2.407%.
The result for `CC(C)(O)CN1CCN(C(=O)c2cc(Cl)cc3cccnc23)CC1` reads -2.728%; that for `COCCNC(=O)C[C@@H]1COC[C@H]2CN(C(=O)C3CCOCC3)C[C@@H]12`, 115.8%; that for `CCC1=N[C@@]2(CC[C@@H]3CN(C(=O)NCC(C)C)C[C@@H]32)C(=O)N1CC1CC1`, 11.23%.
With `CSCC[C@H](N)c1nnc(SCc2cc(C)ccc2C)o1.Cl`, the “Percent Effect” value is listed as 100.9%.
The result for `F[C@@H]1CN(CC2CC2)C[C@@H]1OCc1nc2cnccc2[nH]1` reads 0.2441%.
